Hits are enriched below; roughly 0.78% of the tested compounds scored in any of these assays.
BJeLR lethal: BJeLR cell viability loss; BJeLR (HRASV12) viability, CellTiter-Glo ATP luminescence, 48 h; inhibition, % (test concentration not listed); 300,000 tested, 0.17% active; in the data active means inhibition above about 50%
SARS 3CLpro inh: SARS-CoV 3CLpro protease inhibition; inhibition, % at 6 µM; 290,000 tested, 0.14% active; AID 1706; recombinant SARS-CoV 3CLpro, quenched FRET peptide cleavage; in the data active means inhibition above about 12%
PriA SSB inh: K. pneumoniae PriA-SSBct interaction inhibition | AlphaScreen SSBct-PriA binding, biotinylated peptide | 430,000 tested, 0.6% active | inhibition, % at 33 µM; in the data active means inhibition mostly above about 37%, no sharp cut-off; inactive means mostly below about 20%;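 further: plate controls were negative control peptide for no effect and reference peptide for full effect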
Numbers without * were called inactive; i = inactive; nt = no result shown; + = active, no number; ! = repeats disagree.

SMILES	BJeLR lethal	SARS 3CLpro inh	PriA SSB inh
O=C(COc1ccccc1)Nc1nnc(S(=O)(=O)N2CCCCC2)s1	0	-1	-15
Cc1cc(C(F)(F)F)nc(CCNS(=O)(=O)Cc2cc(F)ccc2F)n1	nt	nt	-13
O=S(=O)(c1ccc(Cl)s1)N1CCN(c2cc(C(F)(F)F)ncn2)CC1	nt	nt	-4
CC(C)c1cc(=O)[nH]c(-n2nc(-c3cccs3)cc2NC(=O)COc2ccccc2F)n1	nt	nt	3
Cc1ccc2cc(CN(c3ccccc3)S(=O)(=O)c3ccccc3)c(=O)[nH]c2c1	-4	3	-5
O=S(=O)(NCCn1ccnc1-c1ncccn1)c1ccc(Cl)s1	nt	nt	44*
O=C(Cc1cc(=O)[nH]c(SCc2cccc(Cl)c2)n1)Nc1cccnc1	nt	nt	-13
O=C(Cc1csc(Nc2ccc(F)cc2)n1)Nc1ccc2c(c1)OCCO2	nt	nt	6
Nc1cc2c3c(cccc3c1)C(=O)N(CCN1CCCC1)C2=O	38	-4	-1
COc1cc(C)c(C)cc1S(=O)(=O)Nc1ccc2c(c1)N(CCC(C)C)C(=O)C(C)(C)CO2	nt	nt	-12
CCSc1ccccc1C(=O)Nc1nnc(Cc2cccs2)o1	nt	nt	40*
CC(C)S(=O)(=O)c1cccc(C(=O)Nc2nnc(Cc3cccs3)o2)c1	nt	nt	41*
CC1CCCCC1N(C)C1CCN(C(=O)CNC(=O)/C=C/c2cccc(Cl)c2)CC1 (stereo unspecified)	90*	5	-27
O=C(NN=Cc1cc(Cl)ccc1O)c1ccncc1	nt	nt	67*
CCCc1ccc(C(=O)N(Cc2ccsc2)CC(F)(F)F)cc1	nt	nt	-24
C/C(=N\NC(=O)c1cccc2ccccc12)c1ccccn1	79*	4	nt
CCC(C)Sc1cc(-c2nc3ccccn3c2NC2CCCCC2)ccc1OC (stereo unspecified)	-5	nt	29
O=C(c1ccccc1Cl)N1CCN(c2ccc(-c3ccccn3)nn2)CC1	nt	nt	147*
Cc1ccc(C2NC(=O)NC(O)(C(F)(F)F)C2C(=O)c2ccccc2)o1 (stereo unspecified)	8	-9	-16
O=C(CN1C(=O)c2ccccc2C1=O)Nc1nc2ccc(Br)cc2s1	nt	nt	-5
CCCCCn1c(NS(=O)(=O)c2ccc(F)cc2)c(C(=O)OCC)c2nc3ccccc3nc21	nt	nt	55*
COc1ccc(OC)c(NC(=O)CSc2nnc(Cc3cccn3C)n2CCc2ccccc2)c1	-3	4	33
CCCNS(=O)(=O)c1ccc(NC(=O)Cc2cccs2)cc1	1	5	-12
O=C(CN1CSCC1=O)Nc1nc(-c2ccccn2)cs1	nt	nt	56
COC(=O)c1sc(-c2ccccc2)cc1NC(=O)CS(=O)(=O)c1ccc(F)cc1	nt	nt	-5
SMILES	BJeLR lethal	SARS 3CLpro inh	PriA SSB inh
O=C(NNC(=O)c1ccccc1[N+](=O)[O-])c1ccccn1	4	-5	-16
CCCN1C=CC(=C2C(=O)c3ccccc3C2=O)C=C1	68*	-5	-9
COc1ccc(-n2ccnc2SCC(=O)Nc2cccc3ccccc23)cc1	nt	nt	58*
CCOc1ccc(C(=O)c2cc([N+](=O)[O-])ccc2N2CCOCC2)cc1	53*	0	-4
CCOc1ccccc1C(=O)NCC[C@H](O)c1ccccc1	nt	nt	43*
O=S(=O)(Nc1cccc2cccnc12)c1ccc(S(=O)(=O)N2CCCC2)cc1	-3	6	45*
O=C(NNC(=O)c1ccccn1)c1ccccn1	nt	nt	58*
CC(C)(C)S(=O)(=O)c1cnc(-c2ccccn2)nc1N	-4	3	-16
CN(C)c1ccc(-c2nn3c(-c4ccccc4Cl)nnc3s2)cc1	-6	-3	-7
O=[N+]([O-])c1ccc(N2CCN(CCO)CC2)c2ncccc12	-1	-2	3
CC(=NNc1ncc(Cl)cc1Cl)c1ccccn1	nt	nt	47*
O=C(CSc1nccn1-c1ccc(F)cc1)Nc1ccc(Br)cc1	nt	nt	60*
C=CCNC(=S)NNc1nc(NCC)nc(NCC)n1	nt	nt	-22
CCN(CC)c1ccc(C=NNC(=O)CN2CCCc3ccccc32)cc1	nt	nt	50*
CCc1ccc(N=c2c([N+](=O)[O-])nn(-c3ccc4c(c3)OCCO4)n2O)cc1	0	6	58*
COc1ccc(OC)c(Nc2nc(CC(=O)NCc3ccncc3)cs2)c1	nt	nt	12
O=C(CCCn1nc(-c2ccc(F)cc2)ccc1=O)Nc1ccc(F)c(C(F)(F)F)c1	nt	nt	-2
COc1ccc(C(N)=NOC(=O)Oc2ccccc2)cc1OC	nt	nt	-2
O=C(Cn1ccc2ccccc21)Nc1cc(N2CCN(Cc3ccccc3)CC2)ncn1	nt	nt	44*
O=C(Nc1ccc(-n2nncc2-c2ccco2)cc1)c1cccc(F)c1	21	-3	-1
CO/N=C/c1ccc(N2CCN(C(=O)c3ccc(F)cc3)CC2)c([N+](=O)[O-])c1	1	6	nt
COc1ccc(S(=O)(=O)N2CCOC2CNC(=O)C(=O)NCCc2ccccc2OC)cc1C (stereo unspecified)	-30	-3	1
O=C(/C=C/c1ccco1)NC(=S)NNC(=O)c1cnccn1	nt	nt	66*
COc1cc(C(=O)NC(=S)NNC(=O)c2cnccn2)cc(OC)c1OC	6	-1	82*
Cn1ncc2c(ON=C(N)c3ccc(C(F)(F)F)cc3)ncnc21	nt	nt	0
SMILES	BJeLR lethal	SARS 3CLpro inh	PriA SSB inh
COc1cc(/C=C/C(=O)Nc2ccc3c(c2)C(=O)N(C)C3=O)cc(OC)c1OC	nt	nt	5
O=C(O)CCNC(=O)CN1C(=O)/C(=C/C=C/c2ccccc2)SC1=S	nt	nt	6
CNC(=O)Cn1nnn(-c2ccc(NC(=O)Nc3ccc(C(F)(F)F)cc3)cc2)c1=O	nt	nt	-17
FC(F)(F)c1nnc2c(Sc3ccccc3)nc3ccccc3n12	-14	-8	-11
CC(=O)c1ccc(-c2cccc(-c3nc4ccccn4c3NC3CCCCC3)c2)cc1	-3	nt	41*
Cc1nc2c(=O)n(C)c(=O)nc-2n(C)n1	36	6	0
O=[N+]([O-])c1cc(Cl)ccc1N1CCN(c2cccc(C(F)(F)F)c2)CC1	12	4	12
CCCCCCCC(=O)N/N=C/c1ccc(Sc2cccc3cccnc23)o1	nt	nt	+
O=C(Cc1ccccc1Cl)N[C@H](c1cccnc1)C1CCOCC1	nt	nt	0
CCN(CC)C(CN)c1ccccc1Cl (stereo unspecified)	nt	nt	-4
CCOC(=O)c1c(C)[nH]c(C(=O)NC2CCSc3ccccc32)c1C (stereo unspecified)	nt	nt	25
CC(C)Sc1ccc(CC(=O)N2CCC[C@H](Cc3nc(-c4cnccn4)no3)C2)cc1	nt	nt	-9
COc1cccc(-c2cn3c(C(=O)N4CCN(c5ccccc5OC)CC4)csc3n2)c1	nt	nt	20
COc1ccc(Nc2nc(N)nc(CCl)n2)cc1	47	0	-4
COc1ccc(/C=N/NC(=O)c2[nH]c3ccc(Br)cc3c2-c2ccccc2)cc1	55*	1	i
O=C(CSc1nccn(-c2cccc(F)c2)c1=O)Nc1ccc(Cl)cc1F	7	5	-3
CC[C@@]1(O)C(=O)OCc2c1cc1n(c2=O)Cc2cc3c(CN(C)C)c(O)ccc3nc2-1	85*	nt	9
O=C(O)c1cc([N+](=O)[O-])ccc1N1CCCCC1	17	-2	5
N#Cc1nc(Cc2cccc3ccccc23)oc1NCc1ccc(F)cc1	-11	2	45*
CCN(CC)c1ccc(C(=O)O)cc1	5	-7	-6

Compound activity deposited in PubChem BioAssay by several laboratories.
